# Measured values from PubChem BioAssay AID588346 (National Center for Advancing Translational Sciences (NCATS), 2011).
# Records with an inconclusive call do not appear. Active and inactive are the calls of the source. Calls follow the shape of the dose curve; as a rule, active = well fitted curve in the direction sought with a large enough effect; inconclusive = small, poorly fitted or top-dose-only effect, or another doubt; inactive = no such curve, though single readings can be large or run the other way.
# Assay: qHTS Assay for Inhibitors of Histone Lysine Methyltransferase G9a: Hit Confirmation in b-rIgG Counterscreen
# Conditions: AlphaScreen b-rIgG bead counterscreen, signal interference; series mostly up to 55.7 µM; activity change, negative = inhibition: at the top concentration
# Description: Methylated lysines, on the N-terminal tails of histone proteins serve as epigenetic markers to recruit factors that can then modify local chromatin structure to lead to functional consequences. G9a and other members of the SUV39 family of the SET domain-containing superfamily of histone lysine methyltransferases (HMT) have been identified to specifically methylate Lys9 of histone H3 (H3K9). G9a catalyzes the mono- and di-methylation of H3K9 in mammalian euchromatic regions, where the resulting H3K9me2 is indicative of transcriptional repression. […] The inhibition of G9a will result in transcriptional activation and work synergistically with DNA methyltransferase and histone deacetylase inhibitors, to kill cancer cells. This qHTS assay for identification of G9a inhibitors is a chemiluminescence based AlphaScreen (PerkinElmer). Methylation of biotinylated-histone peptide is measured through specific antibody-based detection, in conjunction with streptavidin-coated donor and anti-IgG antibody-coated acceptor beads. The method is particularly well suited for detection of inhibitors acting by the desired histone peptide competitive mechanism and is applicable to testing other HMTs. Although AlphaScreen has significant advantages with its utility in a variety of epigenetic target assays, the primary screening data provided in this deposition should be used with caution due to the prevalence of screening artifacts. Because an AlphaScreen counterscreen is highly recommended to be run against any putative actives to eliminate non specific artifacts, this assay was used as a counterscreen. Quinn et al. A chemiluminescence-based method for identification of histone lysine methyltransferase inhibitors. Mol Biosyst 6(5): 782-8. 2010. PMID: 20567762 [2] Baell,Holloway. New substructure filters for removal of pan assay interference compounds (PAINS) from screening libraries and for their exclusion in bioassays. J Med Chem. 53(7):2719-40. 2010. PMID: 20131845 NIH Chemical Genomics Center [NCGC] NIH Molecular Libraries Probe Production Network [MLPCN] MLPCN Grant: MH084681-02 Assay Submitter (PI): Structural Genomic Consortium - Toronto, Peter Brown
# Biotinylated rabbit-IgG (b-rIgG) (Santa Cruz Biotechnology, Inc., Santa Cruz, CA) was added to 1,536-well plates in a 3 uL dispense. Compounds were added in a 23 nL pin-transfer step, and plates were incubated at room temperature for 15 min. Streptavidin-coated donor and anti-rIgG acceptor AlphaScreen beads were added (1 uL) for final concentrations of 20 ug/mL each bead and 1 nM b-rIgG, and plates read on the Envision after a 15 min incubation at room temperature in the dark.
SMILES,"activity change, negative = inhibition",Potency
COc1ccc(C(=O)/C=C/Sc2nc3ccccc3o2)cc1,-5.53% (inactive),
O=C(N/N=C/c1ccccn1)c1cc(-c2ccc(Cl)cc2)nc2ccccc12,15.7% (inactive),
O=C1C=C(Nc2ccc(Cl)cc2)C(=O)N1c1ccc(Cl)cc1,5.11% (inactive),
CCC(=O)N1CCN(c2ccc(NC(=O)c3ccc([N+](=O)[O-])o3)cc2Cl)CC1,-16.6% (inactive),
Oc1ccc(Br)cc1C=Nc1ccc2c3c(cccc13)CC2,-34% (inactive),
N=c1n(CC(=O)c2ccc([N+](=O)[O-])cc2)c2ccccc2n1Cc1ccccc1Cl,-10.2% (inactive),
CCCC(=O)N1CCN(c2ccc(NC(=O)c3ccc([N+](=O)[O-])o3)cc2Cl)CC1,-19.1% (inactive),
Cc1ccc(C(C)C)c(OCc2ccc(C(=O)N/N=C/c3cccc(O)c3O)cc2)c1,-14% (inactive),
Oc1c(N=Nc2ccccn2)ccc2ccccc12,,11.2 µM (active)
NC(=S)N/N=C/c1ncc(C(F)(F)F)cc1Cl,24.7% (inactive),
CC(C)N(CCC(=O)c1ccc2ccccc2c1)Cc1ccccc1,41.7% (inactive),
O=C(CSc1cccc[n+]1[O-])c1ccccc1Br,-15.3% (inactive),
Ic1ccc(N2CCN(Cc3c[nH]c4ncccc34)CC2)cc1,3.83% (inactive),
COc1ccccc1N1CCN(CCN2C(=O)CC3(CCCC3)CC2=O)CC1,-17.9% (inactive),
NC(=O)c1cc[n+](CC2=C(C(=O)O)N3C(=O)[C@@H](NC(=O)[C@@H](c4ccccc4)S(=O)(=O)[O-])[C@H]3SC2)cc1,-11.5% [at 114 µM] (inactive),
COc1cc2nc(N3CCN(C(=O)C4COc5ccccc5O4)CC3)nc(N)c2cc1OC (stereo not given),-37% (inactive),
C/C=C/c1ccc(OCC(=O)OCC(=O)NC2CC2)c(OC)c1,-10.2% (inactive),
COc1cc2c(cc1C(F)(F)F)N(C(=O)Nc1cc(F)cc(-c3cccnc3)c1)CC2,24.3% (inactive),
CC(C)C(=O)NC(c1ccc(N(C)C)cc1)c1ccc2cccnc2c1O (stereo not given),-3.4% (inactive),
COCCNC(=S)N/N=C(\C)c1ccccc1O,-4.68% (inactive),

SMILES,"activity change, negative = inhibition",Potency
CNc1nc(N2CCCN(C)CC2)nc2cc(OC)c(OC)cc12,-17.3% (inactive),
O=c1c2ccccc2nc(COc2ccccc2)n1/N=C/c1c[nH]c2ccccc12,1.28% (inactive),
COc1ccc2c(C)cc(SCC(=O)N(C)C3CCS(=O)(=O)C3)nc2c1 (stereo not given),-7.23% (inactive),
COc1cccc(N2CCN(S(=O)(=O)c3ccc(-n4cnnn4)cc3)CC2)c1,-8.09% (inactive),
COc1ccc(NC(=O)CSc2nc3c(oc4ccccc43)c(=O)n2Cc2ccco2)cc1Cl,-5.96% (inactive),
COc1nc(Nc2nc3ccccc3c(=O)[nH]2)nc2ccc(C)cc12,34.5% (inactive),
Cc1ccc(/C=[N+](\[O-])c2ccc(N(C)C)cc2)c2nsnc12,-70.6% (inactive),
C[n+]1cc2c3c(ccc2c2ccc4cc5c(cc4c21)OCO5)OCO3,0.425% [at 114 µM] (inactive),
O=C(CSc1cccc2cccnc12)N1CCCC1,15.3% (inactive),
CCc1nnc(NC(=O)c2cccc(C(=O)Nc3nnc(CC)s3)n2)s1,31.5% (inactive),
CN(c1ccccc1)S(=O)(=O)c1nnc(NC(=O)c2ccccc2)s1,-8.51% (inactive),
COc1ccc(NC(=O)c2ccc(-c3ccc(-c4noc(C)n4)cc3C)cc2)cc1N1CCN(C)CC1,,28.2 µM (active)
O=C1CN(c2nc(-c3ccccc3)c3cc(Cl)ccc3n2)c2ccccc2N1,11.1% (inactive),
Nc1nc2ccc(Cl)cc2c2nc(-c3ccco3)nn12,-12.8% [at 114 µM] (inactive),
CC1=NN(c2nc3ccccc3[nH]2)C(=O)C1Cc1ccccc1 (stereo not given),-7.66% (inactive),
CNC(=O)Oc1ccc2c(c1)[C@]1(C)CCN(C)[C@@H]1N2C,-4.26% (inactive),
CSc1nsc(/C=C/Nc2cccc(Cl)c2)c1C#N,9.36% (inactive),
COc1ccc2c(C)nc(Nc3nc(-c4ccccc4)cc(=O)[nH]3)nc2c1,153% (inactive),
CCOn1c(=O)c[n+]([O-])c2ccccc21,17% (inactive),
CCCCOC(=O)Cn1c2ccc(OC)cc2c2nc3ccccc3nc21,16.2% (inactive),
